Assay outcomes (PubChem BioAssay)
Compounds with a hit are over-represented: about 7.3% of the library has one in this group of screens.
FMDV inh – blocks foot and mouth disease virus. hit rate 1.2% among 410,000. Potency, µM (titrated, usually from 57.9 µM), without a hit: top-dose activity change, negative = inhibition, usual class: inhibitors. FMDV antiviral cell-based qHTS; calls by dose curve; tested in HEK293T cells; note: read-out not given here; potency is the fitted concentration of half-maximal effect; nearly all actives have a fitted effect of over 45% in size
HCMV antiviral – inhibitors of human cytomegalovirus | activity change, negative = inhibition, % at 57.5 µM | AID 1259415 | hit rate 4.5% among 410,000 | HFF cells, HCMV-luciferase reporter, 72 h; stronger effect = lower value; in the data active = activity change below about -60%; inconclusive = no clear call, values can overlap the other calls; inactive = above about -39%
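Inhibition of viral replication was scored as loss of reporter luminescence in HFFs infected with HCMV-luciferase (MOI 1 PFU/cell) for 72 h; compounds tested at 2 doses, normalized to buffer and Salinomycin controls.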
VACV mCherry inh – vaccinia inhibition (mCherry reporter); Vaccinia virus mCherry reporter infection, fluorescence; Potency, µM (highest dose often 36.5 µM), for inactives: top-dose activity change, negative = inhibition, most hits filed as inhibitors; hit rate 0.63% among 310,000; calls by dose curve; tested in A549 cells; note: potency is the fitted concentration of half-maximal effect; nearly all actives have a fitted effect of over 35% in size
VACV Venus inh – vaccinia inhibition (Venus reporter) | Vaccinia virus Venus reporter expression, fluorescence | Potency, µM (series often up to 36.5 µM), for the others: at the highest dose activity change, negative = inhibition, hits mostly inhibitors | hit rate 0.46% among 330,000 | AID 720580; calls by dose curve; tested in A549 cells; note: potency is the fitted concentration of half-maximal effect; nearly all actives have a fitted effect of over 30% in size
HCV inhibitor – inhibitors of hepatitis C virus infection; Huh7.5.1 HCVcc-Cre infection, luciferase reporter, 44 h; Potency, µM (titrated, usually from 41.8 µM), for inactives: at the top dose activity change, negative = inhibition, actives largely listed as inhibitors; hit rate 3.4% among 340,000; AID 651820; active = well fitted inhibition curve with a large enough effect; inconclusive = small, poorly fitted or top-dose-only effect, or another doubt; inactive = no such curve, though single readings can be large or run the other way; note: potency is the fitted concentration of half-maximal effect
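Seed cells (1,000/well) for 4 h; treat with compound and infect with HCVcc-Cre, moi about 0.5. Incubate 44 h, then detect luciferase activity.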
Active calls of the source: *; [ ] = dose if it differs, or a comment. % is set by controls: 0 for no effect and ±100 for the full control effect.

For CCOc1ccc(C(=O)OCC(=O)NC2CCCCCCC2)cc1 the results were FMDV inh -23%, HCMV antiviral 10 and HCV inhibitor -22%.
Cc1ccc(CN2C(=O)SC(Nc3ccc(Cl)cc3)C2=O)cc1 (configuration not stated) was read as FMDV inh -18%, HCMV antiviral -14, VACV mCherry inh -15% and VACV Venus inh -8%.
Screening Cc1ccc(NC(=O)Nc2nnc(SCC(=O)N(C(C)C)C(C)C)s2)cc1 returned FMDV inh 0%, HCMV antiviral -80*, VACV mCherry inh -4%[7.34 µM] and VACV Venus inh -13%[7.34 µM].
For Cc1ccc(S(=O)(=O)N(CC(=O)N/N=C\c2cccs2)c2cccc3cccnc23)cc1 the results were FMDV inh -14%, HCMV antiviral -63*, VACV mCherry inh inactive, VACV Venus inh -10% and HCV inhibitor inconclusive.
For O=C(Nc1nccs1)c1ccc(S(=O)(=O)NCc2cccs2)cc1 the results were HCMV antiviral inconclusive, VACV mCherry inh -17%, VACV Venus inh -29% and HCV inhibitor 10µM*.
`COc1cccc(/C=N/NC(=O)c2cc(-c3cccn3C)n[nH]2)c1O` gave FMDV inh 3%, HCMV antiviral inconclusive, VACV mCherry inh 4µM*, VACV Venus inh inconclusive and HCV inhibitor 5µM*.
For COc1ccc(NS(=O)(=O)c2cccc(NC(=O)C3=NN(c4ccccc4)C(=O)CC3)c2)cc1 the results were FMDV inh inconclusive, HCMV antiviral -4 and HCV inhibitor -14%.
For O=C(NNC(=O)c1ccc2ccccc2c1)c1ccc(Cl)c(Cl)c1 the results were FMDV inh 4%, HCMV antiviral -28, VACV mCherry inh inconclusive, VACV Venus inh 6% and HCV inhibitor -11%.
CCOC(=O)Nc1cc(C(=O)OCC)c(C)nc1C was read as FMDV inh -20%, HCMV antiviral -21, VACV mCherry inh inactive, VACV Venus inh -4% and HCV inhibitor 22%.
Screening CCCSc1cc(NCCOC(C)=O)c([N+](=O)[O-])c2nonc12 returned FMDV inh 0%, HCMV antiviral -28, VACV mCherry inh inactive, VACV Venus inh -4% and HCV inhibitor 5%.
Screening Clc1ccc(-c2nnc(CSc3nnc(-c4cccs4)n3Cc3ccccc3)o2)cc1 returned FMDV inh inconclusive, HCMV antiviral -88* and HCV inhibitor inconclusive.
For O=C(Nc1ccc2oc(-c3cccnc3)nc2c1)c1ccc(-c2ccccc2)o1 the results were FMDV inh 35µM*, HCMV antiviral -73*, VACV mCherry inh -16% and VACV Venus inh -20%.
For COc1ccc(C(=O)N2CCN(c3ccccn3)CC2)cc1[N+](=O)[O-] the results were FMDV inh -28%, HCMV antiviral -80*, VACV mCherry inh inactive, VACV Venus inh -7% and HCV inhibitor -26%.
For CN(C)CCNc1ccc2ncn3c4ccc(O)cc4c(=O)c1c23 the results were FMDV inh inconclusive, HCMV antiviral -93*, VACV mCherry inh 0.79µM*, VACV Venus inh 1.1µM* and HCV inhibitor inconclusive.
`CCCCc1ccc(NC(=O)CSc2nc(=O)n3cc(C)ccc3n2)cc1` gave FMDV inh -29%, HCMV antiviral -67*, VACV mCherry inh -8%, VACV Venus inh -9% and HCV inhibitor 15%.
N/C(=N\OC(=O)c1ccc(Cl)cc1Cl)c1ccccc1 was read as FMDV inh -71%, HCMV antiviral 30 and HCV inhibitor inconclusive.
For COc1ccc(CCNC(=O)c2cc(-c3ccc(C)c(C)c3)nc3ccccc23)cc1OC the results were FMDV inh 2%, HCMV antiviral 31, VACV mCherry inh -10% and VACV Venus inh -5%.
Screening CC(=O)c1cccc(-c2ccnc3c2CC(C(=O)Nc2ccc(C(C)C)cc2)O3)c1 (configuration not stated) returned FMDV inh -14%, HCMV antiviral -82*, VACV mCherry inh 46% and VACV Venus inh 5%.
`Oc1ccc(C[C@H]2CNCCN2CC2CCCCC2)cc1` gave FMDV inh -13%, HCMV antiviral 5, VACV mCherry inh -18%, VACV Venus inh -14% and HCV inhibitor 25%.
Screening Cc1nnc(Sc2cc(NCCCO)c([N+](=O)[O-])c3nonc23)s1 returned FMDV inh inconclusive, HCMV antiviral 57, VACV mCherry inh inactive, VACV Venus inh 1% and HCV inhibitor 10µM*.
